# Source: PubChem (National Center for Advancing Translational Sciences (NCATS))
# Rows were chosen to be rich in hits. Some 8.1% of all compounds tested hit in one or more screens of this group.
# MCF10A rerep: inducers of DNA re-replication in MCF 10A breast cells; MCF 10A DNA re-replication, Hoechst nuclear intensity, 48 h; Potency, µM (highest dose often 46.1 µM), inactives show top-dose activity, positive = re-replication, actives largely listed as activators; 2.9% of 350,000 active; note: % of control where 0% means no effect; nearly all actives have a fitted effect of over 50% in size
# SW480 rerep: induces DNA re-replication in SW480 colon adenocarcinoma cells; SW480 DNA re-replication, Hoechst DNA content imaging, 48 h; Potency, µM (doses to about 46.1 µM), without a hit: at the highest dose re-replication activation, actives largely listed as activators; 1.8% of 340,000 active; AID 624297; note: % of control where 0% means no effect; nearly all actives have a fitted effect of over 55% in size
#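 Image-based read-out: total Hoechst fluorescence of nuclei (405 nm excitation, 500-530 nm emission), with hits raising the fraction of high-intensity nuclei. SW480 colon cells incubated 48 hr with compounds at 37 C.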
# KB-3-1 cytotox: kills parental KB-3-1 adenocarcinoma cells; KB-3-1 viability, CellTiter-Glo ATP luminescence, 72 h; 1.4% of 400,000 active; Potency, µM (top dose mostly 46.1 µM), most hits filed as cytotoxic; AID 1347075; note: % is set by controls: 0 for no effect and ±100 for the full control effect; nearly all actives have a fitted effect of over 60% in size
#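 KB-3-1 parental drug-naive adenocarcinoma cells in DMEM/10% FBS, incubated 72 h at 37 C with pin-transferred compounds across a concentration series. Viability by CellTiter-Glo luminescence; concentration-response curves fitted after normalization.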
# ELG1 repair inh: ELG1-dependent DNA repair inhibition. Potency, µM (titrated, usually from 46.1 µM), for the others: at the highest dose activity change, negative = inhibition, most hits filed as inhibitors. 2.3% of 330,000 active. HEK293T ELG1-luciferase reporter, luminescence, 16 h; DNA damage induced by 5-fluorouridine; note: % is set by controls: 0 for no effect and ±100 for the full control effect; nearly all actives have a fitted effect of over 55% in size
#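 Reporter activity after DNA damage by 5-fluorouridine is monitored. Compound-treated cells incubate 16 hr at 37 °C, then ONE-Glo is added for 30 min before luminescence reading.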
# KB-V1 MDR tox: kills drug-selected multidrug resistant KB-V1 cells. KB-V1 MDR cells viability, CellTiter-Glo, 72 h. Potency, µM (series often up to 46.1 µM), usual class: cytotoxic. 3.4% of 400,000 active. AID 1347076; note: % is set by controls: 0 for no effect and ±100 for the full control effect; nearly all actives have a fitted effect of over 60% in size
#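 Compound-treated KB-V1 multidrug-resistant cells, 72 h, 37 degrees C; viability by CellTiter-Glo. Fitted qHTS curves give the values.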
# * marks the source's active call; other numbers are inactive results; i = inactive; ? = inconclusive; / = no result given; ! = a repeat was not active; [ ] = another dose, or the depositor's remark. Calls come from the whole dose curve; as a rule, active = well fitted curve in the direction sought with a large enough effect; inconclusive = small, poorly fitted or top-dose-only effect, or another doubt; inactive = no such curve, though single readings can be large; an effect the other way counts as inactive or inconclusive. Potency is the fitted concentration of half-maximal effect.
SMILES,MCF10A rerep,SW480 rerep,KB-3-1 cytotox,ELG1 repair inh,KB-V1 MDR tox
O=c1[nH]c(=O)n(CCc2ccccc2)c(O)c1C=NCc1ccc2c(c1)OCO2,7.5%,0.1%,i,?,?
CC(=O)OC1CC(OC2C(O)CC(OC3C(O)CC(OC4CCC5(C)C(CCC6C5CC(O)C5(C)C(C7=CC(=O)OC7)CCC65O)C4)OC3C)OC2C)OC(C)C1OC1OC(CO)C(O)C(O)C1O (stereo not given),0.184µM*,1.84µM*,?,/,0.92µM*!
COc1ccc(Cc2nccc3cc(OC)c(OC)cc23)cc1OC,?,?,i,-11.7%,?
CCC(C)N1C(=O)NC(=O)C2(Cc3cc(C)ccc3N(C)C2)C1=O (stereo not given),-10.5%,-4.0%,i,?,i
CCOC(=O)Cn1cc(C(=O)c2ccccc2)c2ccccc21,3.3%,-10.9%,i,-12.6%,i
Cc1cccc(N2C(=O)NC(=O)/C(=C\c3cccn3-c3ccc(Cl)cc3)C2=O)c1,?,?,?,?,18.4µM*
CCOC(=O)c1ccc(NC(=O)c2cccn(Cc3ccc(C)cc3)c2=O)cc1,/,/,?,/,i
CCSc1nnc(NC(=O)c2cccn(Cc3ccccc3Cl)c2=O)s1,/,/,i,/,i
CCCCCN1C(=O)c2ccccc2[C@@]2(C(=O)OCC)Cc3cc(Cl)ccc3[C@@H]12,/,/,?,/,i
CNCC[C@H](Oc1cccc2ccccc12)c1cccs1,-37.3%,13.3µM*,?,/,?
COc1cc2c(cc1OC)[C@@]13CCN4CC5=CCOC6CC(=O)N2C1[C@H]6[C@@H]5C[C@@H]43 (stereo not given in full),-3.8%,4.0%,/,/,/
CC1CC(C)(O)CC(C(O)CC2CC(=O)NC(=O)C2)C1=O (stereo not given),?,?,0.92µM*,/,6.51µM*
FC(F)(F)c1ccc(NC2=NCCCS2)cc1,-1.3%,-4.8%,i,?,i
Cc1c2cnn(CC(=O)N3CCC4(CC3)OCCO4)c(=O)c2c(C)n1Cc1ccccc1,-3.0%,-2.0%,i,-9.0%,i
COc1ccc(NC(=O)c2cn(CCC#N)nc2-c2ccc(OC)c(OC)c2)cc1,6.51µM*,-42.8%,i,1.6%,i
Cc1cc(C)cc(N2C(=O)NC(=O)/C(=C/c3cccn3-c3ccc(Cl)cc3)C2=O)c1,16.4µM*,8.7%,i,?,i
N#CC1=C(N)Oc2c(c(=O)sc3ccccc23)C1c1ccncc1 (stereo not given),20.6µM*,13µM*,?,-7.4%,i
CCN(CC)CCN=Cc1c(O)n(Cc2ccccc2)c(=O)[nH]c1=O,-2.7%,-0.4%,i,8.4%,i
Cc1ccc(N2C(=O)CC(=O)NC2=O)cc1,-5.6%,-3.4%,i,/,i
C=C[C@H]1CN2CC[C@H]1C[C@@H]2[C@@H](O)c1ccnc2ccccc12,-0.2%,?,i,1.8%,?
CCCCNC(=O)c1c(N)n(CCCOC)c2nc3ccccc3nc12,10.3µM*,2.06µM*,i,?,18.4µM*
CCCCCCOc1ccc(CN2CCN(CCO)CC2)cc1,?,?,?,?,i
CCCC12CN3CC(CCC)(CN(C1)C3c1ccccn1)C2=O (stereo not given),10.1%,-8.1%,i,-1.0%,2.59µM*!
Cc1c(CC(=O)N2C[C@H]3C[C@@H](C2)c2cccc(=O)n2C3)c(=O)oc2c(C)c(O)ccc12,-6.4%,1.6%,i,21.2%,i
N#Cc1ccccc1Cn1cc(C(=O)c2cccs2)c2ccccc21,3.1%,-1.9%,i,?,?
SMILES,MCF10A rerep,SW480 rerep,KB-3-1 cytotox,ELG1 repair inh,KB-V1 MDR tox
COC(=O)C12CCc3c(ccc4cc(OC)ccc34)C1=CC(=O)C2 (stereo not given),4.8%,14.4%,?,/,20.6µM*
CCC(=O)N1N=C(c2c(O)n(C)c(=O)n(C)c2=O)CC1c1ccccc1 (stereo not given),12.4%,?,20.6µM*,?,?
O=C(NCCN1CCC2(CC1)C(=O)NCN2c1cccc(F)c1)c1ccc2ccccc2c1,/,/,?,/,i
CCOC(=O)[C@]12Cc3ccc(C)cc3[C@H]1N(C1CCCCC1)C(=O)c1cc(OC)ccc12,/,/,?,/,4.61µM*
Cn1cc(C(=O)OCC(=O)NC2(C#N)CCCC2)c2ccccc21,-1.6%,-36.3%,i,?,i
COc1cccc(CNCCc2cccc(F)c2)c1OC,4.8%,-4.5%,i,?,i
COc1cc2[nH]c(=S)n(-c3ccccc3)c(=O)c2cc1OC,-10.7%,-12.0%,i,-5.9%,i
Cn1c(O)c(/C=N/Nc2ccccc2)c(=O)n(C)c1=O,6.51µM*,-17.9%,i,?,i
CC1NCCOC1c1ccccc1 (stereo not given),1.9%,-4.6%,/,/,/
CC1(O)C[C@]2(C)N(O)C3CCCC[C@@H]3N2O1 (stereo not given in full),-3.7%,0.5%[9.22 µM],i,-18.2%,i
